Tau fibril ThT: inhibitors of human tau fibril formation, thioflavin T binding. Potency, µM (series often up to 57.4 µM), without a hit: top-dose activity, negative = inhibition, actives largely listed as inhibitors. P10636. actives 2.1% (n = 270,000). recombinant tau K18 P301L, heparin-induced fibrillization, ThT fluorescence; further: nearly all actives have a fitted effect of over 55% in size
Target sequence (P10636 561-689 P618L limits assumed): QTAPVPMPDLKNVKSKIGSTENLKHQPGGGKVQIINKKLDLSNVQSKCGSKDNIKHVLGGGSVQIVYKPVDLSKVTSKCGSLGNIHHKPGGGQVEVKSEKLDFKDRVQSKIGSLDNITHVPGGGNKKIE
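Aggregation was driven by heparin (20 uM final) acting on recombinant tau […] bearing P301L in 100 mM sodium acetate pH 7; fibrils were detected with Thioflavin T.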
Tau FP inhib: blocks human tau fibril formation measured by polarization; P10636; K18 P301L tau heparin fibrillization, Alexa594 FP, 6 h; Potency, µM (highest dose often 57.7 µM), for the others: at the top dose activity, negative = inhibition, most hits filed as inhibitors; actives 0.39% (n = 280,000); AID 1468; further: nearly all actives have a fitted effect of over 55% in size
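Quantitative HTS format: compounds meet 15 uM recombinant K18 P301L tau and Alexa 594-tau tracer in 100 mM sodium acetate pH 7; 20 uM heparin triggers fibrillization at 37 C over 6 hr; FP gives the signal.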
Tau fluor cs: counter-screen for tau fibril formation inhibitors; tau K18 P301L (four-repeat tau fragment) Alexa594 fluorescence, heparin fibrillization; Potency, µM (top dose mostly 57.7 µM), inactives show at the top dose activity change, negative = decrease; actives 0.93% (n = 280,000); AID 1463; further: nearly all actives have a fitted effect of over 55% in size
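Human K18 P301L tau (15 uM unlabeled plus 0.24 uM Alexa 594-labeled, final) in 100 mM sodium acetate pH 7 was mixed with compound and 20 uM heparin and incubated 6 hr at 37 C.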
RORg inh: blocks mouse ROR gamma transcriptional activity. P51450. Drosophila S2 Gal4-RORgamma UAS-luciferase reporter, 20 h. Potency, µM (top dose mostly 53.6 µM), without a hit: at the highest dose activity change, negative = inhibition, hits mostly inhibitors. actives 5.4% (n = 310,000); further: nearly all actives have a fitted effect of over 60% in size
Target sequence (P51450 whole entry, looked up, the tested form may be a part): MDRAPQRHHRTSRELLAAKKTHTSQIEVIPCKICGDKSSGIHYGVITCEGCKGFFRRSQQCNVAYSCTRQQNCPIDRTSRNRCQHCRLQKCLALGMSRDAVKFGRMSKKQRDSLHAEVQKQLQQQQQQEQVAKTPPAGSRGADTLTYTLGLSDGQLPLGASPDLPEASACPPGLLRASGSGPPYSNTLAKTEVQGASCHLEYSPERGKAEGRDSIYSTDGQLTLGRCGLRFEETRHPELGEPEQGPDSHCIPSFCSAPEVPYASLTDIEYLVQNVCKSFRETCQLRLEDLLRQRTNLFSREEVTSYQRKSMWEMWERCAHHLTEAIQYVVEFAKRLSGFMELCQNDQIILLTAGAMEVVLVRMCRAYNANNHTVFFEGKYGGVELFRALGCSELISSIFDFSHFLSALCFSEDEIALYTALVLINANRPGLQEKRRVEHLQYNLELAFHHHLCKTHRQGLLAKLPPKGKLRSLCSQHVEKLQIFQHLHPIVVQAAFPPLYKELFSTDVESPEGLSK
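Luciferase reporter read in Schneider cells carrying Gal4-RORγ (mouse) and UAS-Photinus luciferase; cells given compound 1 h before 700 uM copper sulfate induction, then incubated 20 h at ambient temperature.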
VP16 counter: counter-screen for ROR gamma inhibitors: Gal4-VP16 reporter; Drosophila S2 Gal4-VP16 UAS-luciferase, luminescence, 20 h; Potency, µM (highest dose often 53.6 µM), inactives show at the top dose activity, negative = inhibition, most hits filed as inhibitors; actives 3.5% (n = 310,000);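 further: Gal4-VP16 expression switched on by copper sulfate through the metallothionein promoter; nearly all actives have a fitted effect of over 50% in size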
* hit, by the source's call; ! = not active in a repeat; [ ] = remark or other dose. This is a sample that favours compounds with a hit; in the whole collection about 7.3% have one here. The call rests on the fitted dose curve; in most records, active means well fitted curve in the direction sought with a large enough effect; inconclusive means small, poorly fitted or top-dose-only effect, or another doubt; inactive means no such curve, though single readings can be large; an effect the other way counts as inactive or inconclusive. On the % scale 0 is the no-effect control and ±100 the full control effect; potency means the concentration at half of the fitted maximal effect.

How did Cc1cc(C)c2[nH]c(=O)c(C(c3nnnn3CC3CCCO3)N3CCCC(C)C3)cc2c1 (centres undefined) do in these assays?
Tau fibril ThT: 32µM*; Tau FP inhib: inconclusive; Tau fluor cs: -15%; RORg inh: 19%; VP16 counter: 1%

What do the screens show for `COc1ccccc1NC(=O)c1cc2c(-c3ccccc3)nn(-c3ccccc3)c2s1`?
Tau fibril ThT: -4%; Tau FP inhib: inconclusive; Tau fluor cs: -24%

How did CS(=O)(=O)c1ccccc1-c1nc(-c2ccc([N+](=O)[O-])cc2)no1 do in these assays?
Tau fibril ThT: -3%; Tau FP inhib: -9%; Tau fluor cs: -3%; RORg inh: 1%; VP16 counter: -2%

Results for O=C(N/N=C/c1ccc(-c2cccc(C(F)(F)F)c2)o1)c1ccccc1O ?
Tau fibril ThT: -15%; Tau FP inhib: -11%; Tau fluor cs: -20%; RORg inh: 0.28µM*; VP16 counter: 0.56µM*

Results for O=C(Cc1ccccc1)NCC1CCCO1 (centres undefined) ?
Tau fibril ThT: -14%; Tau FP inhib: -7%; Tau fluor cs: -16%; RORg inh: -34%; VP16 counter: -7%

What do the screens show for `NNc1nncc2ccccc12`?
Tau fibril ThT: inconclusive; Tau FP inhib: inconclusive; Tau fluor cs: -12%; RORg inh: 7.1µM*!; VP16 counter: inconclusive

How did Cc1ccc(/C=C2\SC(=S)N(CCCC(=O)NNC(=O)c3ccccc3O)C2=O)cc1 do in these assays?
Tau FP inhib: -8%; Tau fluor cs: -7%; RORg inh: 1.6µM*; VP16 counter: 2.8µM*

What do the screens show for `N#CC(C(=O)C1CCCCC1)c1nc2ccccc2[nH]1` (centres undefined)?
Tau fibril ThT: -6%; Tau FP inhib: 7%; Tau fluor cs: -7%; RORg inh: 3.5µM*; VP16 counter: 7.9µM*

Results for COc1ccc(/C=N/Nc2ccc(C(=O)O)cc2)cc1Br ?
Tau fibril ThT: 7.1µM*; Tau FP inhib: 7%; Tau fluor cs: inconclusive; RORg inh: 40µM*; VP16 counter: 1%

How did Cc1ccc(C(=O)CC(=O)c2ccccc2)cc1 do in these assays?
RORg inh: 11µM*; VP16 counter: inconclusive

How did CC(c1ccccc1)n1c(-c2ccncc2)n[nH]c1=S (centres undefined) do in these assays?
Tau fibril ThT: 2%; Tau FP inhib: 7%; Tau fluor cs: 3%; RORg inh: inconclusive; VP16 counter: inconclusive

How did CCn1c(CSCc2ccc(C)cc2)n[nH]c1=S do in these assays?
RORg inh: 5.6µM*; VP16 counter: 3.5µM*

Results for CN(C)c1ncc2nc(-c3ccccc3)c(=O)n(-c3ccccc3)c2n1 ?
RORg inh: -26%; VP16 counter: -12%

Results for O=C(c1ccc(COc2ccc(Cl)cc2Cl)o1)N1CCCC1 ?
RORg inh: inconclusive; VP16 counter: -9%

Results for O=C(O)c1cc(N2CCOCC2)nc2ccccc12 ?
RORg inh: 9%; VP16 counter: 1%

Results for CCOc1cc(C(c2c(C)[nH][nH]c2=O)c2c(C)[nH][nH]c2=O)ccc1OCc1ccc([N+](=O)[O-])cc1 ?
Tau fibril ThT: 11µM*; Tau FP inhib: -5%; Tau fluor cs: inconclusive; RORg inh: -36%; VP16 counter: -26%

How did O=C(Cn1c(=O)n(Cc2ccc(F)cc2)c(=O)c2sc3ccccc3c21)NCc1ccccc1Cl do in these assays?
Tau fibril ThT: 14%; Tau FP inhib: -17%; Tau fluor cs: 4%

Results for C/C(=N\Nc1ccccn1)c1ccc(C(C)C)cc1 ?
Tau fibril ThT: inconclusive; Tau FP inhib: 2%; Tau fluor cs: -25%; RORg inh: 4µM*; VP16 counter: 11µM*

Results for S=c1[nH]nc(-c2ccc3ccccc3n2)n1-c1ccccc1Cl ?
Tau fibril ThT: 11%; Tau FP inhib: 4%; Tau fluor cs: 14%; RORg inh: 12%; VP16 counter: -12%

What do the screens show for `CCCN(C(=O)c1cc2c(s1)-c1ccccc1SC2)c1ccccc1F`?
Tau fibril ThT: -13%; Tau FP inhib: -5%; Tau fluor cs: -18%

Results for CCCCCOc1ccc(/C=c2\sc3nc(=O)c(-c4ccccc4)nn3c2=O)cc1OC ?
Tau fibril ThT: inconclusive; Tau FP inhib: 4%; Tau fluor cs: -10%; RORg inh: 2%; VP16 counter: -4%

How did Cc1ccc(NC(=O)c2cn3c4c(ccc(Cl)c4c2=O)OC(C)C3)c(C)c1 (centres undefined) do in these assays?
Tau fibril ThT: 2%; Tau FP inhib: -1%; Tau fluor cs: -1%

What do the screens show for `CCCCSc1nnc2c(n1)OC(C(=O)c1ccccc1)Nc1ccccc1-2` (centres undefined)?
Tau fibril ThT: 32µM*; Tau FP inhib: inconclusive; Tau fluor cs: inconclusive; RORg inh: 35%; VP16 counter: -2%

What do the screens show for `CCOC(=O)c1cnc(-n2cc(C)cn2)nc1Nc1ccccc1OCC`?
Tau fibril ThT: -12%; Tau FP inhib: -7%; Tau fluor cs: -10%; RORg inh: 1.8µM*; VP16 counter: -10%

What do the screens show for `COc1ccc(C2=CC(=O)OC3(CCCCC3)O2)cc1`?
Tau fibril ThT: -18%; Tau FP inhib: -2%; Tau fluor cs: -10%; RORg inh: 9%; VP16 counter: -4%

How did CC(C)(C)NNC(=S)Nc1cccc(F)c1 do in these assays?
Tau fibril ThT: -11%; Tau FP inhib: -5%; Tau fluor cs: -11%; RORg inh: 0.63µM*; VP16 counter: 3.5µM*

Results for COc1ccc(C(=O)C[n+]2cc(-c3ccc(OC)cc3)n3c2CCCC3)cc1 ?
Tau fibril ThT: -9%; Tau FP inhib: -12%; Tau fluor cs: 5%; RORg inh: 39%; VP16 counter: -5%

Results for CN(C)CCc1c[nH]c2ccc(CS(=O)(=O)N3CCCC3)cc12 ?
Tau fibril ThT: 0%; Tau FP inhib: 4%; Tau fluor cs: -3%; RORg inh: 10%; VP16 counter: -4%

Results for CCN(CC)c1ccc2cc(-c3nc4ccccc4n3C)c(=O)oc2c1 ?
Tau fibril ThT: inconclusive; Tau FP inhib: 5%; Tau fluor cs: -9%; RORg inh: 1%; VP16 counter: 2%

Results for COc1ccccc1/C=C/C(=O)/C=C/c1ccccc1O ?
Tau fibril ThT: 14µM*; Tau FP inhib: inconclusive; Tau fluor cs: -28%; RORg inh: inconclusive; VP16 counter: inconclusive

Results for C/C(=N\NC(N)=O)c1cc(Cl)cc(Cl)c1O ?
Tau fibril ThT: 3%; Tau FP inhib: 6%; Tau fluor cs: 8%; RORg inh: 0.89µM*; VP16 counter: 10µM*

Results for COc1ccccc1C(=O)NCCC(=O)NCC(c1ccccc1)N(C)C (centres undefined) ?
RORg inh: 11µM*; VP16 counter: -10%
